# Measurements as given in the supplement of paper PMC9794691.
# System: PC9
# Test: area under confluence curve of compound monotherapy; compare to DMSO control AUC of the same experiment (AUC (confluence x time, arbitrary))
# Settings: 10 nM; DMSO control AUC in same experiment: 21341
# Description: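 compare to DMSO control AUC of the same experiment; Monotherapy arm of the osimertinib DTP screen: EGFR-mutant NSCLC cells were treated with the test compound alone at a fixed dose (highest dose with <50% inhibition of parental cells, or 1 uM), then switched to drug-free medium at the DTP stage. IncuCyte confluence was tracked and AUC computed in Prism. AUC scale depends on experiment duration, so each row carries the same-experiment DMSO control AUC (monotherapy activity = DMSO AUC minus monotherapy AUC). The monotherapy value is shared between screen formats.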
row,Structure (SMILES),area under confluence curve
1,Cn1cc(CNCC2CCN(c3ncc(C(=O)NO)cn3)CC2)c2ccccc21 [Quisinostat],17400

# Same assay, conditions: 10 nM; DMSO control AUC in same experiment: 27958
row,Structure (SMILES),area under confluence curve
1,Cn1cc(CNCC2CCN(c3ncc(C(=O)NO)cn3)CC2)c2ccccc21 [Quisinostat],20800

# Same assay, conditions: 10 nM; DMSO control AUC in same experiment: 30002
row,Structure (SMILES),area under confluence curve
1,Cn1cc(CNCC2CCN(c3ncc(C(=O)NO)cn3)CC2)c2ccccc21 [Quisinostat],29800

# Same assay, conditions: 30 nM; DMSO control AUC in same experiment: 27958
row,Structure (SMILES),area under confluence curve
1,Cc1nc(Nc2ncc(C(=O)Nc3c(C)cccc3Cl)s2)cc(N2CCN(CCO)CC2)n1 [Dasatinib],22500

# Same assay, conditions: 30 nM; DMSO control AUC in same experiment: 28243
row,Structure (SMILES),area under confluence curve
1,Cc1nc(Nc2ncc(C(=O)Nc3c(C)cccc3Cl)s2)cc(N2CCN(CCO)CC2)n1 [Dasatinib],18100

# Same assay, conditions: 100 nM; DMSO control AUC in same experiment: 21913
row,Structure (SMILES),area under confluence curve
1,Nc1ccc(/C=C/C(=O)NCc2cc3cc(-c4ccc(C(=O)N5CCC(F)(F)CC5)cc4)cc(-c4ccc(F)cc4)c3o2)cn1,22800

# Same assay, conditions: 100 nM; DMSO control AUC in same experiment: 28334
row,Structure (SMILES),area under confluence curve
1,CNC(=O)c1cccc(-c2ccc3c(N4CCOC[C@@H]4C)nc(N4CCOC[C@@H]4C)nc3n2)c1,24900

# Same assay, conditions: 100 nM; DMSO control AUC in same experiment: 31219
row,Structure (SMILES),area under confluence curve
1,COC[C@H]1Cn2cc(-c3nc(Nc4ccnn4C)ncc3C)nc2C(=O)N1Cc1ccc(F)c(F)c1,30900

# Same assay, conditions: 100 nM; DMSO control AUC in same experiment: 44384
row,Structure (SMILES),area under confluence curve
1,O=C(NC[C@H](O)CN1CCc2ccccc2C1)c1ccnc(NC2CCC2)c1,43300
2,C/C=C/Cn1cc(-c2cc(OC)c(C(=O)N3CCOCC3)cc2OC)c2cc(C)[nH]c2c1=O,44600

# Same assay, conditions: 100 nM; DMSO control AUC in same experiment: 49189
row,Structure (SMILES),area under confluence curve
1,COC[C@H]1Cn2cc(-c3nc(Nc4ccnn4C)ncc3C)nc2C(=O)N1Cc1ccc(F)c(F)c1,46200

# Same assay, conditions: 300 nM; DMSO control AUC in same experiment: 19076
row,Structure (SMILES),area under confluence curve
1,COc1nnc2ccc(N3CCC(c4ccc(OCCN5CCN(C)C(=O)[C@H]5C)cc4)CC3)nn12,19200

# Same assay, conditions: 300 nM; DMSO control AUC in same experiment: 19507
row,Structure (SMILES),area under confluence curve
1,CN1CCN(CCOc2cc(OC3CCOCC3)c3c(Nc4c(Cl)ccc5c4OCO5)ncnc3c2)CC1 [Saracatinib],16000

# Same assay, conditions: 300 nM; DMSO control AUC in same experiment: 21594
row,Structure (SMILES),area under confluence curve
1,COc1nnc2ccc(N3CCC(c4ccc(OCCN5CCN(C)C(=O)[C@H]5C)cc4)CC3)nn12,20500

# Same assay, conditions: 300 nM; DMSO control AUC in same experiment: 28243
row,Structure (SMILES),area under confluence curve
1,CN1CCN(CCOc2cc(OC3CCOCC3)c3c(Nc4c(Cl)ccc5c4OCO5)ncnc3c2)CC1 [Saracatinib],24000

# Same assay, conditions: 300 nM; DMSO control AUC in same experiment: 28684
row,Structure (SMILES),area under confluence curve
1,Cc1c[nH]c2nc(Nc3ccc(N4CCN(C)CC4)c(F)c3)nc(-c3cccc(CC#N)c3)c12,21400

# Same assay, conditions: 300 nM; DMSO control AUC in same experiment: 30008
row,Structure (SMILES),area under confluence curve
1,Cc1c[nH]c2nc(Nc3ccc(N4CCN(C)CC4)c(F)c3)nc(-c3cccc(CC#N)c3)c12,29700

# Same assay, conditions: 300 nM; DMSO control AUC in same experiment: 31840
row,Structure (SMILES),area under confluence curve
1,COc1nnc2ccc(N3CCC(c4ccc(OCCN5CCN(C)C(=O)[C@H]5C)cc4)CC3)nn12,31700

# Same assay, conditions: 300 nM; DMSO control AUC in same experiment: 43316
row,Structure (SMILES),area under confluence curve
1,Cc1c[nH]c2nc(Nc3ccc(N4CCN(C)CC4)c(F)c3)nc(-c3cccc(CC#N)c3)c12,33700

# Same assay, conditions: 300 nM; DMSO control AUC in same experiment: 44384
row,Structure (SMILES),area under confluence curve
1,COc1nnc2ccc(N3CCC(c4ccc(OCCN5CCN(C)C(=O)[C@H]5C)cc4)CC3)nn12,39700

# Same assay, conditions: 300 nM; DMSO control AUC in same experiment: 88996
row,Structure (SMILES),area under confluence curve
1,CN(C)C(=O)c1cc2cnc(Nc3ccc(N4CCNCC4)cn3)nc2n1C1CCCC1 [Ribociclib],88200

# Same assay, conditions: 1000 nM; DMSO control AUC in same experiment: 21594
row,Structure (SMILES),area under confluence curve
1,COc1nn(C)cc1Nc1nccc(-c2c[nH]c3c(NC(=O)[C@@H](C)N4CCN(C)CC4)cccc23)n1,20800
2,Cc1cc2cc(C(=O)c3cnn(-c4cnc(Oc5c(F)cccc5F)cc4C)c3N)[nH]c2cc1NS(C)(=O)=O,18400
3,COc1cc(CCc2cc(NC(=O)c3ccc(N4CC(C)NC(C)C4)cc3)n[nH]2)cc(OC)c1 (centres undefined),20200

# Same assay, conditions: 1000 nM; DMSO control AUC in same experiment: 22064
row,Structure (SMILES),area under confluence curve
1,C[C@@H](Oc1cc(-c2cnn(C3CCNCC3)c2)cnc1N)c1c(Cl)ccc(F)c1Cl [Crizotinib],21100
2,CCc1cc2c(cc1N1CCC(N3CCOCC3)CC1)C(C)(C)c1[nH]c3cc(C#N)ccc3c1C2=O [Alectinib],16200

# Same assay, conditions: 1000 nM; DMSO control AUC in same experiment: 26668
row,Structure (SMILES),area under confluence curve
1,COc1ccc(CCc2nc3cc(-c4c(C)noc4C)ccc3n2C[C@H](C)N2CCOCC2)cc1Cl,28400
2,COc1cc(CCc2cc(NC(=O)c3ccc(N4CC(C)NC(C)C4)cc3)n[nH]2)cc(OC)c1 (centres undefined),28200

# Same assay, conditions: 1000 nM; DMSO control AUC in same experiment: 27958
row,Structure (SMILES),area under confluence curve
1,CN1CCN(c2nc(C3=C(c4c[nH]c5ccccc45)C(=O)NC3=O)c3ccccc3n2)CC1 [Sotrastaurin],27000

# Same assay, conditions: 1000 nM; DMSO control AUC in same experiment: 29345
row,Structure (SMILES),area under confluence curve
1,Cc1cc(Nc2ncnc3ccc(NC4=NC(C)(C)CO4)cc23)ccc1Oc1ccn2ncnc2c1 [Tucatinib],29400
2,CS(=O)(=O)CCNCc1ccc(-c2ccc3ncnc(Nc4ccc(OCc5cccc(F)c5)c(Cl)c4)c3c2)o1 [Lapatinib],20900

# Same assay, conditions: 1000 nM; DMSO control AUC in same experiment: 30002
row,Structure (SMILES),area under confluence curve
1,Cc1cc(Nc2ncnc3ccc(NC4=NC(C)(C)CO4)cc23)ccc1Oc1ccn2ncnc2c1 [Tucatinib],30200

# Same assay, conditions: 1000 nM; DMSO control AUC in same experiment: 30326
row,Structure (SMILES),area under confluence curve
1,CCN(c1cc(-c2ccc(CN3CCOCC3)cc2)cc(C(=O)NCc2c(C)cc(C)[nH]c2=O)c1C)C1CCOCC1 [Tazemetostat],29400

# Same assay, conditions: 1000 nM; DMSO control AUC in same experiment: 30578
row,Structure (SMILES),area under confluence curve
1,Cc1nc2nc(C)c(O[C@@H]3CCN(c4ccc(-c5ccc(CN6CCOCC6)nn5)cc4)C3)c(C)n2n1,30800

# Same assay, conditions: 1000 nM; DMSO control AUC in same experiment: 31840
row,Structure (SMILES),area under confluence curve
1,CCOC(=O)c1ccnc(CNCC(=O)N(CC)CCN(C)C)c1,30800

# Same assay, conditions: 1000 nM; DMSO control AUC in same experiment: 43316
row,Structure (SMILES),area under confluence curve
1,C[C@@H](c1ccc2nccn2c1)n1nnc2ncc(-c3cnn(C)c3)nc21 [Savolitinib],43600

# Same assay, conditions: 1000 nM; DMSO control AUC in same experiment: 45737
row,Structure (SMILES),area under confluence curve
1,Cc1onc(C(=O)N2CCN(C(c3ccc(Cl)cc3)c3ccc(Cl)cc3)CC2)c1[N+](=O)[O-],46500

# Same assay, conditions: 1000 nM; DMSO control AUC in same experiment: 48219
row,Structure (SMILES),area under confluence curve
1,COc1ccc(CCc2nc3cc(-c4c(C)noc4C)ccc3n2C[C@H](C)N2CCOCC2)cc1Cl,49000

# Same assay, conditions: 1000 nM; DMSO control AUC in same experiment: 72888
row,Structure (SMILES),area under confluence curve
1,COc1ccc(CCc2nc3cc(-c4c(C)noc4C)ccc3n2C[C@H](C)N2CCOCC2)cc1Cl,72800
